In PubChem BioAssay:

Test: A549 cell viability effects, profiling panel, calcein-AM fluorescence, 48 h, basal (AID 1162); note: test concentration not given here
Conditions: higher = more signal

Compound | z-score
CC(C)[Si](C#Cc1ccc(Oc2ccccc2)cc1)(O[Si](C#Cc1ccc(Oc2ccccc2)cc1)(C(C)C)C(C)C)C(C)C | 0.271
O=C(NCCO)C1=C[C@H](Oc2ccccc2I)[C@@H](O)[C@H](N(Cc2ccco2)C(=O)Cc2ccccc2)C1 | -0.22
COc1ccc(C#Cc2ccc3c(c2)[C@]2(C(=O)N3)[C@H](C(=O)Nc3nc4ccccc4s3)[C@H]3C(=O)O[C@H](c4ccccc4)[C@H](c4ccccc4)N3[C@@H]2c2ccc(O)cc2)cc1 | -0.151
C=CCOC(=O)[C@H]1[C@@H]2C(=O)O[C@@H](c3ccccc3)[C@@H](c3ccccc3)N2[C@@H](c2ccc(OCCOC(=O)[C@@H]3C[C@@H]4C(=O)N[C@@H](CCCCNC(C)=O)C(=O)N4[C@@H]3c3ccc(O)cc3)cc2)[C@]12C(=O)Nc1ccccc12 | -0.41
COC(=O)[C@H](Cc1ccccc1)N[C@@H](/C=C/C1CC1)[C@H](O)Cc1ccccc1 | 0.168
CC(C)N1C(=O)[C@@]2(Cc3ccccc31)c1ccccc1C(=O)N(Cc1ccccc1Cl)[C@H]2c1ccc(CO)cc1 | 1.02
COC(=O)c1c(CC[C@@H](CO)NC(=O)NCCn2cc(C3(O)CCCC3)nn2)oc(C(C)=O)c1C(=O)OC | -0.298
Cc1ccc(S[C@]2(C(=O)NCCCN(C)C)CC(=O)N(Cc3cc(C(F)(F)F)cc(C(F)(F)F)c3)[C@@H]2c2ccc(CO)cc2)cc1 | -0.159
CCOC(=O)C1=C[C@@H](C(C)(C)C)N(S(=O)(=O)c2ccc(C)cc2)[C@H]1c1ccc(F)cc1 | -1.5
COc1cc2c(cc1OC)CN(C(=O)[C@H]1[C@@H]3C(=O)O[C@@H](c4ccccc4)[C@@H](c4ccccc4)N3[C@@H](c3ccc(O)cc3)[C@]13C(=O)Nc1ccccc13)CC2 | -0.214
COC(=O)C(CC#Cc1ccc2c(c1)[C@]1(C(=O)N2)[C@H](c2ccc(OCCO)cc2)N2[C@H](c3ccccc3)[C@H](c3ccccc3)OC(=O)[C@H]2[C@@H]1C(=O)Nc1nc2ccccc2s1)C(=O)OC | 0.214
COCCOC(=O)N1C(=O)[C@@]2(c3cc(C#CCCO)ccc31)[C@H](C(=O)N1CCCCCCC1)[C@H]1C(=O)O[C@H](c3ccccc3)[C@H](c3ccccc3)N1[C@@H]2c1ccc(OCCO)cc1 | 0.338
C[N+](C)(C)CCCCCCNC(=O)[C@@H]1C[C@@H]2C(=O)N[C@@H](Cc3ccccc3)C(=O)N2[C@@H]1c1cccc(OCCO)c1 | 0.741
CC(=O)n1cc(C(O)C2C=CC3C(=O)N(c4ccccc4)C(=O)C3N2Nc2ccc([N+](=O)[O-])cc2)c2ccccc21 (stereo not given) | -0.456
COC(=O)[C@]1(CCC(=O)OC(C)(C)C)N=C(c2ccc(OCCCO)cc2)O[C@@H]1c1ccccc1CN=[N+]=[N-] | -2.13
CC1CC/C=C\[C@H]2OC34C=CCN(Cc5ccccc5)C(=O)[C@H]3N(CCCO)C(=O)[C@@H]4C2C(=O)O1 (stereo not given in full) | -0.0905
C=CC(=C)[C@H]1Oc2ccccc2S(=O)(=O)N2CCC[C@@H]12 | 0.159
COCCOC(=O)N1C(=O)[C@@]2(c3cc(C#CC4(O)CCCCCC4)ccc31)[C@H](c1ccc(OCCO)cc1)N1[C@H](c3ccccc3)[C@H](c3ccccc3)OC(=O)[C@H]1[C@@H]2C(=O)N1CCN(c2ncccn2)CC1 | -0.147
COc1ccc(CCNC(=O)[C@@]2(C)c3ccccc3C(=O)N(C(C)C)[C@H]2c2ccc(CO)cc2)cc1 | 0.133
CC1(C)C2C=C(C(O)C3C=CC4C(=O)NC(=O)C4N3Nc3ccc(Cl)cc3Cl)C[C@@H]1C2 (stereo not given in full) | -2.48
O=C1N(Cc2ccccc2)c2ccccc2[C@@H]2OC(c3ccc(OCCCO)cc3)=N[C@]12CCS(=O)(=O)c1ccccc1 | -0.221
COc1cc(COC(C)=O)ccc1OC(C)=O | 1.97
O=C(OCc1ccccc1)C1=CCC2c3[nH]c4ccccc4c3C(=O)C1N2S(=O)(=O)c1ccccc1[N+](=O)[O-] (stereo not given) | -0.725
O=C(NC1CC1)[C@@H]1c2ccccc2C(=O)N(Cc2ccccc2Cl)[C@H]1c1ccc(CO)cc1 | 3.23
C[N+](C)(C)CCCCNC(=O)[C@H]1C[C@H]2C(=O)N3CCC[C@H]3C(=O)N2[C@H]1c1cccc(OCCO)c1 | -0.591
